Bioassay records from PubChem.
This is a sample that favours compounds with a hit; in the whole collection about 2.3% have one here.
ADAM10 inh: human ADAM10 inhibitors, primary screen, biochemical, QFRET, HTS. Disintegrin and metalloproteinase domain-containing protein 10 (Homo sapiens), O14672. recombinant ADAM10, EDANS/DABCYL FRET peptide cleavage, 3 h. inhibition, % at 7 µM. hit rate 0.62% among 370,000. AID 720582, 2013;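 active = inhibition above a per-campaign cutoff equal to the mean of compounds falling between control-based bounds plus 3 SD, cut at about 20% in these data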;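 also: 0% = DMSO wells while the 100% control is not disclosed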
KLK7 zymogen act: proKLK7 zymogen activators, primary screen, biochemical, fluorescence intensity; AID 652039, 2013; hit rate 0.9% among 370,000; Kallikrein-7 (Homo sapiens), P49862; purified proKLK7, EDANS-DABCYL substrate fluorescence; 100% is mature enzyme control, 0% vehicle; activation, % at 7 µM;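 active = activation above the mean of all tested compounds plus 3 SD, computed per campaign excluding outliers beyond control limits, cut at about 13% in these data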
Target sequence (P49862 whole entry, looked up): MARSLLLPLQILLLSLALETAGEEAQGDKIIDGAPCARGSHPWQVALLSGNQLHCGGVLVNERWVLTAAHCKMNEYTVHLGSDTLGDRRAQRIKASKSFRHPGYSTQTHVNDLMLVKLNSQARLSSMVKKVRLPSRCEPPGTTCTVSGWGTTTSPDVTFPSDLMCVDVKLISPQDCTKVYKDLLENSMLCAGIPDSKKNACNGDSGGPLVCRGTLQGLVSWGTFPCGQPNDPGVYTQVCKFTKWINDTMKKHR
V-ATPase pHluor: regulators of yeast V-ATPase proton pumping, primary screen, pHLuorin cytosolic pH fluorescence; S. cerevisiae; response, % at 10 µM; hit rate 0.37% among 350,000; AID 504577, 2011; in the data active = response mostly above about 7.3%, no sharp cut-off; inactive = mostly below about 5.4%; also: actives read high
ADAM17 inh: ADAM17 inhibitors, primary screen, biochemical, QFRET. hit rate 0.83% among 370,000. AID 720648, 2013. inhibition, % at 6.95 µM. Disintegrin and metalloproteinase domain-containing protein 17 (Homo sapiens), P78536. recombinant ADAM17, EDANS/DABCYL FRET peptide cleavage;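 active = inhibition above the mean of compounds lying between control limits plus 3 SD, set per campaign, cut at about 8.5% in these data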;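 also: 0% = DMSO-only wells as the low control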
ADAM10 confirm: human ADAM10 inhibitors, confirmation, biochemical, QFRET, triplicate; shares compounds with ADAM10 inh; inhibition, % at 6.95 µM; AID 743208, 2013; ADAM10 QFRET peptide cleavage, EDANS fluorescence; hit rate 1% among 2,100;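 active = inhibition above about 20% chosen separately for each screening run, limit read from the data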;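 also: 0% = DMSO wells and 100% = marimastat wells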
ADAM17 counter: ADAM17 inhibitors, counter-screen for ADAM10 exosite inhibitor project, biochemical, QFRET, high throughput | AID 743214, 2013 | shares compounds with ADAM10 inh | inhibition, % at 6.95 µM | ADAM17 QFRET peptide cleavage, EDANS fluorescence | hit rate 0.5% among 2,100;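 active = mean triplicate inhibition above the solvent-only control wells' mean plus 3 SD, cut at about 12% in these data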;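 also: 0% = DMSO wells and 100% = marimastat wells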
ADAM10 ctr: ADAM10 inhibitors, counter-screen for ADAM17 exosite inhibitor project, biochemical, FRET, human ADAM10. shares compounds with ADAM17 inh. hit rate 47% among 2,900. AID 743256, 2014. recombinant ADAM10, EDANS/DABCYL FRET peptide cleavage, 3 h. inhibition, % at 6.95 µM;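 active = mean inhibition over the triplicate runs exceeds the activity threshold set in the earlier primary screen, cut at about 20% in these data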;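 also: 0% = DMSO wells and 100% = marimastat wells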
ADAM17 confirm: ADAM17 inhibitors, hit retest, confirmation, biochemical, QFRET peptide cleavage. inhibition, % at 6.95 µM. AID 743257, 2014. hit rate 65% among 2,900. recombinant ADAM17, EDANS/DABCYL QFRET peptide cleavage. shares compounds with ADAM17 inh;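 active = mean inhibition across replicates above the hit cutoff set in the primary screen, cut at about 8.5% in these data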;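 also: 0% = DMSO wells and 100% = marimastat wells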
The depositor's hits bear a star; · = not tested or not shown.

SMILES	ADAM10 inh	KLK7 zymogen act	V-ATPase pHluor	ADAM17 inh	ADAM10 confirm	ADAM17 counter	ADAM10 ctr	ADAM17 confirm
COc1ccc(CN(CCC(c2ccc(F)cc2)C2CCOC(C)(C)C2)C(=O)c2ccco2)cc1 (stereo not given)	21.5*	0.8	0.7	13.9*	4.6	1.6	24.7*	14.9*
COc1ccc(-c2cc(C(F)(F)F)nc(SCC(=O)NCc3cnn(C)c3C)n2)cc1OC	-72.0	4.5	1.4	-25.0	·	·	·	·
O=C(NCCNC(=O)c1cc(OCC(F)(F)F)ccc1OCC(F)(F)F)Nc1cccc(C(F)(F)F)c1	37.1*	0.3	1.2	12.2*	1.4	0.3	24.4*	14.2*
Cc1sc(-c2ccccn2)nc1OC(=O)c1ccc(Cl)cc1	0.7	-0.3	-1.9	0.3	·	·	·	·
Cc1occc1-c1nnc(SCC(=O)c2cc3ccccc3oc2=O)o1	-23.8	-2.7	-0.4	-13.0	·	·	·	·
Cc1ccccc1-c1cnc(C(O)c2ccc(-c3ccccc3)cc2)[nH]1 (stereo not given)	23.0*	0.8	·	9.1*	6.1	1.9	14.4	8.1
COc1ccc(N=Nc2nc(-c3ccccc3)c(-c3ccccc3)[nH]2)cc1	23.7*	0.2	0.1	9.2*	8.6	3.0	32.3*	15.4*
CCOC(=O)C1C(=O)NC(N2CCN(Cc3ccccc3)CC2)=NC1c1ccco1 (stereo not given)	-2.0	-0.1	-1.6	-3.0	·	·	·	·
Cc1ccc2oc(=O)c(/C=C(\O)c3ccco3)nc2c1	21.3*	0.0	0.0	1.3	1.4	-1.2	·	·
CC(C)Oc1cccc(-c2csc(N3CCC(C(N)=O)CC3)n2)c1	0.0	·	·	0.9	·	·	·	·
COc1ccc(CC(=O)N2CCN(C(=O)c3ccc4nc(C)n(C5CCCC5)c4c3)CC2)cc1	-4.2	0.8	·	-4.0	·	·	·	·
CCC(=O)N(Cc1ccco1)c1nc(C(=O)Nc2ccc(Cl)cc2)c(C)s1	21.7*	0.7	3.6	10.8*	11.3	2.7	32.2*	17.2*
CC(=O)OCCc1[nH]c2ccccc2c1C	-3.7	0.1	20.3	-1.6	·	·	·	·
O=C(NCCn1cc(SCc2ccc(F)cc2)c2ccccc21)c1c(F)cccc1F	12.1	-0.1	-2.6	9.3*	·	·	41.3*	21.4*
C=CC[C@H](CC(=O)N(CCO)Cc1ccccc1)C(=O)N[C@H](COC(=O)[C@@H](CC=C)Cc1ccc(F)cc1)Cc1ccccc1	20.7*	0.4	-4.1	10.8*	10.4	3.7	24.9*	15.7*
Fc1ccccc1Cn1ccc2ccc(-c3ccc4ccn(Cc5ccccc5F)c4c3)cc21	2.3	-4.4	·	-2.8	·	·	·	·
COc1nccnc1NS(=O)(=O)c1ccc(NC(=S)NC(=O)/C=C/c2ccc(F)cc2)cc1	23.9*	-0.2	-1.4	10.4*	-1.7	-0.5	8.2	6.9
CCc1cccc2c(C(=O)CN3C(=O)NC(C)(c4cccc5ccccc45)C3=O)c[nH]c12 (stereo not given)	30.2*	-0.5	3.4	9.6*	8.2	2.5	28.2*	16.3*
CC(C)(C)OC(=O)NC1CCN(c2nc(-c3ccc(Br)cc3)cs2)CC1	-6.2	·	·	-5.5	·	·	·	·
